Source: PubChem BioAssay AID1220 (Sanford-Burnham Center for Chemical Genomics, 2008)
Hit rate of the full screen: of about 190,000 compounds, about 1,300 (0.68%) were called active. This is one part of a sample in which actives are shown more often than they occur. A number with no mark means an inactive call. Cut-off read from the data, not from the text of the source: active = inhibition above about 50%; inactive = the rest.

Molecular target: Mannose-6-phosphate isomerase (Homo sapiens) (UniProt P34949)
Sequence (P34949 whole entry, looked up): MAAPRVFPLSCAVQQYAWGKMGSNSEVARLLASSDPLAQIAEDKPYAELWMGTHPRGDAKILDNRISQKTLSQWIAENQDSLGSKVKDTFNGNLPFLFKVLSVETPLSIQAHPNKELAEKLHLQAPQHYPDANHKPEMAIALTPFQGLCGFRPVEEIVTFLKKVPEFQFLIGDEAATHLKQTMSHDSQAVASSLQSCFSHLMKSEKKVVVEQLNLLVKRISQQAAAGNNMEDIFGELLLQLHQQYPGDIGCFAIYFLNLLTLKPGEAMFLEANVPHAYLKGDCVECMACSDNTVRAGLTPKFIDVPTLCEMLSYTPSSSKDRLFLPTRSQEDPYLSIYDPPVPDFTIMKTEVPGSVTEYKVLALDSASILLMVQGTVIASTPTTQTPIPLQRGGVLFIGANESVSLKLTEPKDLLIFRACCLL
Experiment: MPI inhibition at elevated mannose 6-phosphate – biochemical, fluorescence intensity, high mannose 6-phosphate, primary screen (AID 1220)
Conditions: recombinant PMI enzyme, coupled fluorescence intensity; at 20 µM; stronger effect = higher value

Row | Structure (SMILES) | inhibition
1 | COc1ccc(/C=C2\SC(=O)N(CCC(=O)Nc3ccc(S(=O)(=O)Nc4nccs4)cc3)C2=O)cc1 | 8.6%
2 | CCn1c2ccccc2c2cc(NC(=O)N3CCOCC3)ccc21 | 20%
3 | Cc1nnc(SCC(=O)NC2CCS(=O)(=O)C2)n1-c1ccccc1 (stereo unspecified) | -3.2%
4 | O=C(Nc1ccc2c(c1)OCCO2)c1ccc(Br)s1 | -2.3%
5 | Cc1ccc(-n2c(C)c3c(C)nnc(C)c3c2C)cc1N | 44.2%
6 | O=C(COC(=O)COc1ccccc1)Nc1ccccc1OC(F)F | -0.8%
7 | Oc1ccc(Br)cc1/C=N/Nc1nc(N2CCCCC2)nc(N2CCOCC2)n1 | 20%
8 | Cc1ccc(-n2c(N)c(S(=O)(=O)c3ccccc3)c3nc4ccccc4nc32)cc1 | 0.2%
9 | COCC(=O)N/N=C/c1c(C)[nH]n(-c2ccccc2)c1=O | -4.5%
10 | COC(=O)c1c(-c2ccc(C)cc2)csc1NC(=O)C1CC=CCC1C(=O)O (stereo unspecified) | 2.6%
11 | CC(C(=O)NC1CCCC1)N(Cc1ccco1)C(=O)c1snc(C(=O)NC2CCCC2)c1N (stereo unspecified) | 4%
12 | O=C(Oc1ccc(-c2cnc3ccccc3n2)cc1)c1ccco1 | 15.4%
13 | NC(=O)c1ccc(Oc2cccc3cccnc23)c([N+](=O)[O-])c1 | 50.2% (active)
14 | Cc1cc(C)c(S(=O)(=O)/N=C2/C=C(Sc3ncn[nH]3)C(=O)c3ccccc32)cc1C | 90.3% (active)
15 | COC(=O)c1ccc(/C=N/NC(=O)CNc2cccc(C)c2)cc1 | 9.8%
16 | COc1c(O)ccc(C2NC(=O)NC(C)=C2C(=O)Nc2ccccc2C)c1[N+](=O)[O-] (stereo unspecified) | 49.8%
17 | COc1ccc(N=Cc2cc(Cc3ccccc3Cl)cc([N+](=O)[O-])c2O)cc1OC | 54.9% (active)
18 | Nc1nc2n(n1)C(=O)CC(c1ccccc1[N+](=O)[O-])N2 (stereo unspecified) | 9.2%
19 | Oc1ccc(N2CCN(Cc3ccc(OCCCN4CCCCC4)cc3)CC2)cc1 | 58.4% (active)
20 | CC1(c2ccc(Cl)cc2Cl)OCC(Cn2ccnc2)O1 (stereo unspecified) | 3.5%
21 | Cc1ccc(C(=O)N2CCOCC2)cc1S(=O)(=O)Nc1cccc(C)c1C | -7%
22 | Cc1sc2nc(C(C)Nc3ccccc3N3CCOCC3)[nH]c(=O)c2c1C (stereo unspecified) | 26.7%
23 | Cc1ccccc1C(=O)NNC(=O)C12CC3CC(CC(C3)C1)C2 | 7%
24 | O=[N+]([O-])c1ccccc1-c1ccc(/C=N/n2cnnc2)o1 | 51.1% (active)
25 | CCOC(=O)c1c(N)c(C#N)cn1-c1ccccc1 | 10%
26 | O=C(CSc1nnc(-c2ccco2)o1)NC1CCCCCC1 | -4.7%

Row | Structure (SMILES) | inhibition
27 | Cc1ccc2[nH]c(=O)c(-c3nc4cc(C)ccn4c3NCc3ccco3)cc2c1 | 53.7% (active)
28 | N#Cc1nc(-c2ccc(Cl)cc2)oc1N1CCCCC1 | -8.5%
29 | CCOC(=O)c1nn(-c2ccccc2)c(=O)c2c(NC(C)=O)scc12 | 0%
30 | COc1ccc(/C=C/C(=O)NC(=S)N2CCN(C)CC2)cc1 | -10.4%
31 | Cn1ccc2c([N+](=O)[O-])cccc2c1=O | 23.6%
32 | CCOC(=O)C1CCN(S(=O)(=O)c2ccc(C(=O)OC)cc2)CC1 | -3.3%
33 | Cc1ccsc1C1C(C#N)=C(N)N(N(C)C)C2=C1C(=O)CCC2 (stereo unspecified) | 15.7%
34 | COc1ccc(NC(=O)CSc2nc(N)c3cc4c(nc3n2)CCCC4)c(OC)c1 | -6.7%
35 | CC(=O)Nc1c(NC(=O)CC#N)[nH]c2c(c1=O)c(=O)n(C)c(=O)n2C | 15.1%
36 | Nc1nc(-c2ccccc2)c(-c2ccccc2)s1 | -7.6%
37 | Cc1ccccc1C(=O)Nc1ccc2c(C#N)c3nc4ccccc4nc3n2c1 | 6.1%
38 | CCC(C)(C(=O)NC1CCCC1)N(Cc1cccs1)C(=O)c1ccccn1 (stereo unspecified) | 59.3% (active)
39 | CCOc1cc(N2CCOCC2)c(OCC)cc1NC(=O)COC(=O)[C@@H]1CCCN1S(=O)(=O)c1ccccc1F | 53% (active)
40 | CCNc1ccc2noc3c2c1C(=O)c1ccccc1-3 | 46%
41 | CC[n+]1ccc(C)c2cc(P(=O)(c3ccccc3)c3ccccc3)ccc21 | 18.4%
42 | Cc1nn(CCc2nn[nH]n2)c2nc(-c3ccc(Br)cc3)cc(C(F)(F)F)c12 | 4.9%
43 | CCCCn1nnnc1SCC(=O)c1ccc(C)c(C)c1 | 7.7%
44 | Cc1nnc(Sc2cc(NCCCO)c([N+](=O)[O-])c3nonc23)s1 | 39.9%
45 | O=C(O)Cc1ccc(NC(=O)c2cnccn2)cc1 | -9.7%
46 | CC1=C(C#N)c2nc(N)c(C#N)c(C)c2/C1=C\c1ccc(C)cc1 | -35.8%
47 | COC(=O)CS(=O)(=O)c1cc([N+](=O)[O-])ccc1NC(=O)OC | 13.9%
48 | COC(=O)C1=C(C)NC(=O)NC1c1ccc([N+](=O)[O-])o1 (stereo unspecified) | 10.9%
49 | Cc1ccc(-n2[nH]c3c4c(ccc3c2=O)C(=O)c2ccccc2C4=O)cc1 | 13.1%
50 | CCOc1ccc2nc(NC3=NCN(Cc4ccco4)CN3)nc(C)c2c1 | -0.5%
51 | O=c1c2ccccc2sn1-c1ccccc1 | 62.8% (active)
52 | CCOc1ccccc1C1N(c2ccc(OC)cc2)C(=O)C2CCCN21 (stereo unspecified) | 2.6%

Row | Structure (SMILES) | inhibition
53 | CCOC(=O)c1cc(CC)sc1/N=C/C1=C(O)CCCC1=O | 14.3%
54 | CCNC(=S)Nc1ccc(Cl)c(C(F)(F)F)c1 | 7.2%
55 | COC(=O)c1ccc2c(c1)N(C)C(=O)CS2 | 6.4%
56 | O=C(c1ccc(S(=O)(=O)c2ccccc2)cc1)N1CCc2ccccc2C1 | 60.2% (active)
57 | Cc1cc(C=NCCO)c(C)n1-c1cc(Cl)ccc1Cl | 1.2%
58 | C/C(=N\Nc1ccccn1)c1ccc(C(C)C)cc1 | 11.6%
59 | O=C(CCNC(=O)Cn1ccc2ccccc2c1=O)NCCCN1CCN(c2ccccc2F)CC1 | 54.6% (active)
60 | CC(C)N1CCN(Cc2ccsc2)CC1CCO (stereo unspecified) | 5.4%
61 | Cn1cc(C2N3CC4(C)CN2CC(C)(C3)C4=O)c2ccccc21 (stereo unspecified) | 4.5%
62 | CC1=CCC2COC(c3ccc[n+](Cc4ccccc4)c3)C1C2 (stereo unspecified) | 43.6%
63 | CCCOC(=O)c1cc(NC(=O)/C=C/c2ccccc2)ccc1O | 14.7%
64 | COc1ccc(N=Cc2c(O)[nH]c3ccccc23)cc1 | 1.9%
65 | Cc1c(C)c2ccc(OS(C)(=O)=O)c(C)c2oc1=O | -10.6%
66 | O=C1C(=C(O)c2ccccc2)C(=O)c2ccccc21 | -47.9%
67 | O=C(CCc1nnc(CCCc2ccccc2)o1)NCCc1ccccc1 | -1.7%
68 | O=C(c1ccc(N2CCOCC2)cc1[N+](=O)[O-])N1CCOCC1 | 7.3%
69 | NC(=O)c1ccccc1NC(=O)Nc1cccc2ccccc12 | 19%
70 | CCOC(=O)c1c(C)oc2c(CC(=O)c3ccccc3)c(Cl)c(O)c(O)c12 | 8.9%
71 | O=C(CCl)Nc1cc(S(=O)(=O)N2CCCCCC2)ccc1Cl | 4.5%
72 | CC(/C=N\NC(=O)CN1CCN(Cc2ccccc2)CC1)=C\c1ccco1 | 9.7%
73 | CC1CCCN(C(C(=O)NC2CCCCC2)c2cc3c(cc2[N+](=O)[O-])OCO3)C1 (stereo unspecified) | 41.4%
74 | COc1ccccc1NC(=O)c1ccc(-c2ccccc2[N+](=O)[O-])o1 | 52.9% (active)
75 | CC(=O)c1c(C)[nH]c(C(=O)NCCc2ccccc2)c1C | 2.6%
76 | N#C/C(=C\c1ccc(N2CCOCC2)o1)c1nc2ccccc2[nH]1 | 45.8%
77 | O=C1NC(c2ccc(-c3ccccc3[N+](=O)[O-])o2)C(C(=O)c2ccc(Cl)cc2)C(O)(C(F)(F)F)N1 (stereo unspecified) | 50.3% (active)
78 | CC(=O)NC(c1ccc(Cl)cc1)c1c(O)ccc2ccc(O)cc12 (stereo unspecified) | 69.9% (active)

Row | Structure (SMILES) | inhibition
79 | CN(C)c1cccc2c1C(=O)c1ccccc1C2=O | 55.7% (active)
80 | CCOC(=O)c1sc(NC(=S)NC(=O)c2ccccc2Cl)c(C(=O)OCC)c1C | 5.4%
81 | CNCC(C)COc1ccccc1OCc1ccccc1 (stereo unspecified) | -5.2%
82 | O=C1/C(=C\c2ccco2)CCC/C1=C\c1ccco1 | -57.2%
83 | CC(=O)c1ccc(N2CCN(c3ccc(C(N)=O)cc3[N+](=O)[O-])CC2)cc1 | -10.4%
84 | Cc1cc2nc3c(=O)[nH]c(=O)[nH]c3nc2c([N+](=O)[O-])c1N | 53.3% (active)
85 | O=C(C1CCCCN1S(=O)(=O)c1ccccc1)N1CCN(Cc2ccccc2)CC1 (stereo unspecified) | -3.3%
86 | COc1ccc(CNC(=S)Nc2ccc(OC)cc2)cc1 | 7.4%
87 | CCc1cccc(C)c1NC(=O)CO/N=C(\C)c1cc2ccccc2o1 | 60.5% (active)
88 | CCc1ccccc1N1CSC2=C(C#N)C(c3cc(OC)c(OC)cc3OC)CC(=O)N2C1 (stereo unspecified) | 9%
89 | CCC(C)C(=O)N1c2ccccc2C(=C2SC(C(=O)OC)=C(C(=O)OC)S2)C(=S)C1(C)C (stereo unspecified) | 48.7%
90 | S=C(NCCc1ccccc1)Nc1cccc2cnccc12 | 57.3% (active)
91 | COc1cccc(NC(=O)N2CCCC2C(=O)Nc2ccc3c(c2)OCCO3)c1 (stereo unspecified) | 7%
92 | Nn1c(SCC(=O)NCc2ccccc2)nncc1=O | 11.9%
93 | COc1ccc(C(=O)C[n+]2cn(C(F)F)c3ccccc32)c(F)c1 | -11.8%
94 | COc1ccc(S(=O)(=O)N(CC(C)C)CC(C)C)c2cccnc12 | 10.4%
95 | O=C(N/N=C/c1cc(Br)c(Br)o1)C(O)c1ccccc1 (stereo unspecified) | 5.2%
96 | CCn1c(N)nc2c1c(=O)n(C)c(=O)n2C | -1.8%
97 | Cc1nn(Cc2ccccc2Cl)c(C)c1NC(=O)CCCn1nc([N+](=O)[O-])c(Cl)c1C | 0.3%
98 | O=S(=O)(Nc1cc(Sc2cccc3cccnc23)c(O)c2ccccc12)c1ccc(F)cc1 | 51.1% (active)
99 | Oc1c(C(c2ccc(Cl)cc2)N2CCCC2)cc(Cl)c2cccnc12 (stereo unspecified) | 44.8%
100 | COc1ccc(OCC(O)COc2ccc(OC)cc2)cc1 | -1.9%
101 | CCOc1cc(C(=O)N2CCN(c3ccc(C(C)=O)cc3)CC2)cc(OCC)c1OCC | 6.8%
